Results from PubChem BioAssay (NCI).
Compounds without any hit were thinned out: in the full panel of roughly 79,000, 15% have a hit. Calls of active or inactive are those of the source. No stated cut-off is given here; in the data, active means growth inhibition above about 70%; inactive means the rest.

assay: NCI Yeast Anticancer Drug Screen. Data for the bub3 strain (AID 167); settings: S. cerevisiae bub3 mutant strain, at 50.0 µM, hits give high values
Procedure, shortened: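 Compounds were applied to a genetically altered yeast strain carrying a cell-cycle control defect. Growth inhibition was scored against vehicle-treated controls.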

SMILES	growth inhibition
O=C(NC(OCc1ccccc1)(C(F)(F)F)C(F)(F)F)OCc1ccccc1	94.5% (active)
Cc1cc2oc3c(ccc(=O)n3C)c(=O)c2c(C)c1Cl	30.2% (inactive)
COc1cc2c(cc1OC)C(=O)C(C)(c1ccccc1)NC2 (stereo not given)	97.3% (active)
CCC(C)NCCNc1cc(OC)cc2cccnc12 (stereo not given)	35% (inactive)
CN(C)CCCN=c1c2ccccc2n(O)c2ccccc12	-9.35% (inactive)
N#CCc1ccccc1-c1cccc2ccccc12	40% (inactive)
CN=C1NS(=O)(=O)c2ccccc21	-0.85% (inactive)
COc1cc(CSc2ccc(O)cc2)cc(OC)c1OC	81.8% (active)
CN(C)CCCNc1c2ccccc2nc2cccc([N+](=O)[O-])c12	90.8% (active)
CCCCCCCCCCCCCCCc1ncc(C)[nH]1	99.5% (active)
